From PubChem BioAssay (NCATS)
Results filed as inconclusive are left out. A number with no mark means an inactive call. Active and inactive are the calls of the source. Calls follow the shape of the dose curve; as a rule, active = well fitted activation curve with a large enough effect; inconclusive = small, poorly fitted or top-dose-only effect, or another doubt; inactive = no such curve, though single readings can be large or run the other way.

molecular target: Rap guanine nucleotide exchange factor 3 (Homo sapiens) (UniProt O95398); test: Counterscreen qHTS for agonist of cAMP-regulated guanine nucleotide exchange factor 3 (EPAC1) (AID 1645889); details: EPAC1 Rap1B-BODIPY-GDP exchange, fluorescence; series mostly up to 154 µM; activation: at the top concentration; also: nearly all actives have a fitted effect of over 40% in size; as to activation: % of control where 0% means no effect
Method in brief: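 Rap1B-BODIPY-GDP 250 nM + GDP 50 uM; cpds 7-pt, final 9.74 nM–152 uM (activator mode) or from 7.32 nM upwards (inhibitor mode); RT; FI 480/540 nm at 5 and 30 min, then ± cAMP, reread.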
Potency is read from the fitted curve at half-maximal effect.

Structure (SMILES) | activation | Potency
O=S1(=O)CCN2C(Cc3ccc(SC(F)F)cc3)=CSC2=N1 | -4.02% | 
O=S(=O)(NCc1ccccc1)c1ccc(S(=O)(=O)N(Cc2cccs2)CC2CCCO2)cc1 (stereo not given) | -0.508% | 
CCc1ccc2oc(C(=O)Nc3ccccc3OC)cc(=O)c2c1 | 13.9% | 
CCO/C(C)=N/Oc1cc(OC)cc(OC)c1 | -1% | 
Cc1ccc(C(CCN(Cc2ccccc2)C(=O)c2ccco2)c2ccco2)cc1 (stereo not given) | 15.2% | 
CCCc1[nH]nc2c1C(c1cccnc1)C(C#N)=C(N)O2 (stereo not given) | -0.109% [at 30.8 µM] | 
CN1C(=O)/C(=C\c2ccc(N(C)C)cc2)OC1=S |  | 15.8 µM (active)
COc1cc(OC)nc(Oc2cc(/C=N/O)ccc2OC)n1 | 1.61% [at 30.8 µM] | 
COC(=O)C1=CN(c2ccc(F)cc2)C(N)=C(C#N)C1c1cccc(OC)c1OC (stereo not given) | 17% [at 30.8 µM] | 
O=C1c2cc(O)c(O)cc2OC(c2ccc(O)c(O)c2)C1O (stereo not given) | 19.1% | 
O=C(COc1ccccc1Cl)Nc1cccc(S(=O)(=O)NC2=NCCCCC2)c1 | 31.6% | 
O=C1CC(Cc2ccccc2)C(=O)N1CCc1ccc2c(c1)OCO2 (stereo not given) | 1.4% [at 30.8 µM] | 
O=C(NCC1CCCO1)c1ccc(C(=O)NCC2CCCO2)cc1 (stereo not given) | -3.36% [at 30.8 µM] | 
COc1cccc(C(c2nnnn2-c2c(C)cccc2C)N2CCN(C/C=C/c3ccccc3)CC2)c1OC (stereo not given) | 23.6% | 
COc1ccc(CCNC(=O)CCCCCn2c(SCC(N)=O)nc3cc4c(cc3c2=O)OCO4)cc1OC | 9.58% | 
CCNC(C(=O)c1c[nH]c2c(CC)cccc12)c1ccccc1 (stereo not given) | 23.9% | 
Cc1ccc(CNS(=O)(=O)c2ccc(-n3cnnn3)c(C)c2)cc1 | 5.31% [at 30.8 µM] | 
COc1ccc(C2=CC(=O)C[C@H](COCc3ccccc3)N(C(=O)OC(C)(C)C)O2)cc1 | 7.57% | 
O=C(CCC(=O)N1CCSc2ccccc21)NCc1cccc(Cl)c1 | 22.1% [at 30.8 µM] | 
Cc1c(C(=O)N2CCCCC2)oc2ccc(Br)cc12 | 1.57% | 

Structure (SMILES) | activation | Potency
O=C1S/C(=C\c2ccc(O)c([N+](=O)[O-])c2)C(=O)N1c1ccccc1Cl | 1.11% | 
COc1cc(OC)nc(Oc2cccc(Cl)c2C)n1 | 3.31% | 
O=c1[nH]c(/C=C/c2cccc([N+](=O)[O-])c2)c([N+](=O)[O-])c(=O)[nH]1 | 11.7% | 
CN(C)CCCN(C(=O)COc1ccc(Cl)cc1)c1nc2cc3c(cc2s1)OCCO3 | -2.44% | 
CCn1c(CNC(=O)COC)nc2ccccc21 | 4.54% [at 30.8 µM] | 
O=C(O)CCc1ccc(-c2ccccc2)n1-c1cccc(Br)c1 | 9.42% | 
COc1ccccc1CCc1nnc(CCC(=O)N(C)Cc2cccc3ncccc23)o1 | 0.125% | 
COc1cc(/C=C2\SC(=O)N(CC(=O)Nc3cccc(C)c3)C2=O)cc([N+](=O)[O-])c1O | 24.3% | 
C=CCn1c(C)cc(C(=O)Cn2ncc(Cl)c(Cl)c2=O)c1C | 18.2% | 
COc1cc(-c2c(CCO)sc3ccccc23)cc(OC)c1OC | 8.02% [at 30.8 µM] | 
COc1ccc(-c2cc(C(F)(F)F)nc(SCC(=O)NCCc3ccccc3)n2)cc1OC | 15.9% | 
CN(Cc1ccccc1N1CCCC1)C(=O)c1cc2cc(Cl)ccc2o1 | 23.1% | 
CCOc1c(OC)cccc1C(=O)NCC1(c2ccccc2)CCCC1 | -1.25% | 
O=C(OCc1c(-c2ccccc2)ncc2ccccc12)c1ccccc1C(F)(F)F | 5.73% | 
CC(C)(C)[C@H](N)C(=O)N[C@H]1CCC2C3CC=C4C[C@@H](O)CC[C@]4(C)C3CC[C@@]21C (stereo not given in full) | 31.4% [at 30.8 µM] | 
COc1ccc(C=NNc2ccc([N+](=O)[O-])cc2S(=O)(=O)Nc2ccccc2C(=O)O)cc1OC | 21.9% [at 30.8 µM] | 
Cc1cccc(C2c3[nH]c4ccccc4c3CCN2Cc2cccn2-c2ncccn2)c1 (stereo not given) | 17.6% [at 30.8 µM] | 
COc1ccc(C2c3c(ncn(CCCO)c3=N)Oc3ccc4ccccc4c32)cc1 (stereo not given) | 22.2% [at 30.8 µM] | 
CCc1cc(C(=O)c2ccc(OC)cc2)c(NC(=O)CC(C)(C)CC(=O)O)s1 | 2.45% | 
COc1cccc(NC(=O)CN(C)C(=O)CNC(=O)c2ccc(Oc3ccccc3)cc2)c1 | 29.7% [at 30.8 µM] | 
